# Measured values as given in PubChem BioAssay (Tox21).
# Calls of active or inactive are those of the source. Where a call stands in place of a potency, no number is given. Calls come from the whole dose curve.
# Target: Acetylcholinesterase (Homo sapiens) (UniProt P22303)
# Assay: Acetylcholinesterase (AChE) small molecule antagonists: enzyme-based qHTS assay with human liver microsomes (AID 1347399); note: nearly all actives have a fitted effect of over 60% in size
# Details: Potency: qHTS inhibition; outcome: qHTS inhibition; series mostly up to 115 µM
# Method in brief: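 Recombinant human AChE (50 mU/mL in the enzyme mix) and human liver microsomes (0.25 mg/mL final) were preincubated with compound and NADPH (0.25 mg/mL final) for 30 min at 37 C. Acetylthiocholine/DTNB was then added; thiocholine was read colorimetrically after 10 min at room temperature.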
# Sequence of Acetylcholinesterase (Homo sapiens) (P22303 whole entry, looked up): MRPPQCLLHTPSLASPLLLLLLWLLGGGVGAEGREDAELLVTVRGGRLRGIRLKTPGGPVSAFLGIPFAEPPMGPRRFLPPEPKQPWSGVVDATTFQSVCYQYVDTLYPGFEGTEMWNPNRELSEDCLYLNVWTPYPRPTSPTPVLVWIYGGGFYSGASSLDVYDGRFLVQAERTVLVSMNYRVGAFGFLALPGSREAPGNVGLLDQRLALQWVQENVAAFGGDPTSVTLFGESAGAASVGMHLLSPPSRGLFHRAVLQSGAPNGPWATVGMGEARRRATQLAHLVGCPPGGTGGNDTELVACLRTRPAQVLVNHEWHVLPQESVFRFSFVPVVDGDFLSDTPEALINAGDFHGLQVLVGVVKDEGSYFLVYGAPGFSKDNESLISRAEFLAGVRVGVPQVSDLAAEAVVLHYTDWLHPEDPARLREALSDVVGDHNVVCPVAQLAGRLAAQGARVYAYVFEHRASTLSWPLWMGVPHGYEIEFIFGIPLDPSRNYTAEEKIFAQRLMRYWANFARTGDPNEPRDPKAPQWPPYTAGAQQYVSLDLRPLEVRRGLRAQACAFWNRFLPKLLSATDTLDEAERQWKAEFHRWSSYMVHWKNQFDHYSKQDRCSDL
row,SMILES,Potency
1,CC(C)=CCC/C(C)=C/C=O,inactive
2,COC(=O)c1ccc(C(=O)OC)c(C(=O)OC)c1,inactive
3,C=C(C)c1cccc(C(=C)C)c1,inactive
4,CC(=O)N[C@@H](CS)C(=O)O,inactive
5,CC1=CC(O)CC(C)(C)C1 (stereo not given),inactive
6,NNC(=O)CP(=O)(c1ccccc1)c1ccccc1,inactive
7,CC(C)CCCC(C)N (stereo not given),inactive
8,NC(=O)OCC(COC(N)=O)c1ccccc1,inactive
9,CCCCOCCOCCSC#N,inactive
10,CC(C)C/C=C(\C=O)c1ccccc1,inactive
11,Nc1ccn([C@H]2CS[C@@H](CO)O2)c(=O)n1,inactive
12,O=C1OCc2ccccc21,inactive
13,NC(=O)Cc1cccc2ccccc12,inactive
14,CCNc1nc(N)nc(Cl)n1,inactive
15,Cc1cccc(C)c1NC(=O)CN1CCCCCC1,inactive
16,CCC(CC)Nc1ccc(C)c(C)c1,inactive
17,COc1cc(Cl)ccc1Cl,inactive
18,CCCCCCCCSCC,inactive
19,CC(=O)c1ccccc1[N+](=O)[O-],inactive
20,Cc1ccc(-c2cc(C(F)(F)F)nn2-c2ccc(S(N)(=O)=O)cc2)cc1,inactive
